Reference: PubChem BioAssay AID1671192 (National Center for Advancing Translational Sciences (NCATS), 2021)
Records with an inconclusive call do not appear. Calls of active or inactive are those of the source. The call rests on the fitted dose curve; in most records, active means well fitted curve in the direction sought with a large enough effect; inconclusive means small, poorly fitted or top-dose-only effect, or another doubt; inactive means no such curve, though single readings can be large or run the other way.

target: Polyunsaturated fatty acid lipoxygenase ALOX15 (Homo sapiens) (UniProt P16050); experiment: Counterscreen qHTS for inhibitors of human arachidonate 12S-lipoxygenase (ALOX12): ALOX15 Assay; settings: purified ALOX15 enzyme activity; series mostly up to 233 µM
Excerpt: Assay Provider: Theodore R. Holman Ph.D.
University of California, Santa Cruz, California
Human lipoxygenase 12hLO is a member of the closely related lipoxygenase family of enzymes which catalyze the site-specific oxidation of arachidonic acid to various hormone precursor molecules and as such is a candidate for drug development in a variety of disease areas, such as cancer and inflammation. Inhibition of 12hLO activity was screened by utilizing arachidonic acid as a substrate. The extent of hydroperoxide product formation was measured by a secondary chromogenic reaction in which xylenol orange (XO, Sigma-Aldrich, cat. number 39,818-7) reacts with the ferric ions produced from the reaction between the hydroperoxide and ferrous ions. The Fe (III)-XO complex is characterized with red-shifted absorbance at 560 nm. A purified preparation of human 12hLO was supplied by Dr. Holman laboratory, University of California, Santa Cruz.
An assay against arachidonate 15-lipoxygenase (ALOX15) was developed to assess selective inhibition against ALOX12. Desired compounds would show potent inhibition against ALOX12 and minimal to no inhibition against ALOX15.
SEQUENCE No. (e.g., 1, 2, 3, etc.); PARAMETER (e.g., Cells, Incubation, Reagent, etc.); VALUE; DESCRIPTION
1; Enzyme; 3 uL; 40 nM ALOX15 (15hLO-1) enzyme solution dispensed in 1536-well Greiner black, clear bottom plates.
2; Compound; 23 nL; compounds and controls were added.
3; Incubate; 15 min; room temperature.
4; Substrate; 1 uL; 50 uM arachidonic acid (final concentration).
5; Incubate; 30 min; room temperature.
6; Reagent; 4 uL; Fe-XO solution was added to each well.
8; Incubation; 30 min; room temperature
9; Detector; absorbance; Read 1 at 405 nm absorbance using ViewLux (PerkinElmer) CCD imager.
10; Detector; absorbance; Read 2 at 573 nm absorbance using ViewLux (PerkinElmer) CCD imager.
NOTES (numbers refer to sequence above)
1; 40 nM ALOX15 (final concentration) in buffer solution (25 mM Hepes, 0.01% Triton X-100, pH 7.5) was dispensed in columns 1, 2, 5 - 48. Column 1 is neutral (100% activity). Buffer only was dispensed in columns 3 and 4 as no enzyme negative controls. The plates were covered with metal lids with gas-exchange holes.
2; Compounds were pin transferred via a Kalypsys Pin Tool (Wako USA) in column 5 - 48. Control compound was transferred in column 2, titration of nordihydroguaiaretic acid (NDGA, Sigma-Aldrich, N5023) with top concentration of 10 mM in DMSO then 1:2 dilution in duplicate. Dilution factor of 23 nL into 4 uL final assay volume.
3; Covered assay plates were incubated for 15 min at room temperature.
4; Substrate was added to start the reaction; 50 uM arachidonic acid (Sigma-Aldrich, St. Louis, MO) was dispensed throughout the plate.
6; Chromogenic detection reagent solution (divalent iron/xylenol orange, Fe-XO) was added to each well: 200 uM xylenol orange, 300 uM ferrous ammonium sulfate prepared freshly in 50 mM sulfuric acid.
9, 10; Two absorbance readouts were obtained at 405 nm and at 573 nm using a ViewLux high-throughput CCD plate imager (PerkinElmer). The 573 to 405 (Read 2 / Read 1) absorbance ratio was used to compute reaction progress.

Sequence of Polyunsaturated fatty acid lipoxygenase ALOX15 (Homo sapiens) (P16050 whole entry, looked up): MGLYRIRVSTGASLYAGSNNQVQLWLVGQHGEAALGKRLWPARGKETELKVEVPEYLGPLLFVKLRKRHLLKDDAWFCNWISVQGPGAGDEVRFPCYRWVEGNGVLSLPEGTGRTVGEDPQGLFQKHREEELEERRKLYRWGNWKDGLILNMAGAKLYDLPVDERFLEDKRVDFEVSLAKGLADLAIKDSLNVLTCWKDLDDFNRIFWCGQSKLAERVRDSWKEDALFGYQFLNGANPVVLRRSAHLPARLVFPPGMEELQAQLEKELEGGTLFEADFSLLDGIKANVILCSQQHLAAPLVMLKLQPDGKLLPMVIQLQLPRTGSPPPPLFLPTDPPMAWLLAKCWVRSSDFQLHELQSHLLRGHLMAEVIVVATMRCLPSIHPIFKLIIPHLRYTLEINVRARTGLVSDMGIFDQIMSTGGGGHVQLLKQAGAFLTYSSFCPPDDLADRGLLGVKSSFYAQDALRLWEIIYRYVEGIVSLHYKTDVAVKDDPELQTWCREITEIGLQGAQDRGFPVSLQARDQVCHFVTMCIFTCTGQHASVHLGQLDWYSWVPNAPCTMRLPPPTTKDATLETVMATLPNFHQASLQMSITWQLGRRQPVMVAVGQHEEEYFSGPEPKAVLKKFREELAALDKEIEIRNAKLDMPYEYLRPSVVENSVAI

SMILES	outcome
CC1CN2CCCCC2CN1 (stereo not given)	inactive
COc1ccc(C(CN)N2CCCC2)cc1 (stereo not given)	inactive
CCN1CCCCC12Cc1ccccc1CN(C(=O)Cc1ccc(OC)cc1)C2 (stereo not given)	inactive
CC(C)C1CN2CCCC2CN1 (stereo not given)	inactive
FC(F)(F)CN1C2CCC1CN(c1cncc(Br)c1)C2	inactive
c1ccc(CC2CN3CCCC3CN2)cc1 (stereo not given)	inactive
CNC1CCc2ccccc21 (stereo not given)	inactive
CCN1CCCCC12Cc1ccccc1CN(C(=O)Cc1ccccc1)C2 (stereo not given)	inactive
CNC(C)c1ccc(Cl)cc1 (stereo not given)	inactive
O=[S+]1([O-])NC2(CCN(CC3CCOCC3)C2)COc2ccncc21 (stereo not given)	inactive
CCCCC1CN2CCCC2CN1 (stereo not given)	inactive
O=C1NC2(Cc3ccccc31)CN(CC1CC1)C2	inactive
c1cnc2nc(C3CCNCC3)[nH]c2c1	inactive
COc1ccc(CC(=O)N2Cc3ccccc3CC3(CCCCN3C)C2)cc1 (stereo not given)	inactive
O=C1Nc2ccccc2C12CCN(CC1CCCCC1)CC2	inactive
O=C(O)C1=NOC2CN(Cc3ccccc3)CC12 (stereo not given)	inactive
CN(C)c1ccc(CN2CCC3(CC2)C(=O)Nc2ccccc23)cc1	inactive
O=C1Nc2ccccc2CN(Cc2ccncc2)C12CCNCC2	inactive
O=C(Cc1ccc(Cl)cc1)N1Cc2ccccc2CC2(CCCN2CC2CCNC2)C1 (stereo not given)	inactive
O=C(O)C1=NOC2CN(Cc3cccc(Br)n3)CC12 (stereo not given)	inactive
